Data on 14 compounds can be found in the supplement of paper PMC6658780.

Structures are written as SMILES. Structures can show the parent of a compound that is named as a salt. ± gives the standard deviation of the averaged measurements.

Assay [1] relates to Klebsiella pneumoniae KPC-119. Briefly: percent growth inhibition of drug alone vs DMSO control; higher = more growth inhibition. The conditions noted are these: antibiotic (0.125x MIC): none (0.1% DMSO).
Assay [2] concerns Klebsiella pneumoniae KPC-119. Kind of assay: percent growth inhibition of drug + antibiotic vs DMSO control; higher = more growth inhibition.
Assay [3] relates to Klebsiella pneumoniae NCTC-13439. Briefly: percent growth inhibition of drug alone vs DMSO control; higher = more growth inhibition. The conditions noted are these: antibiotic (0.125x MIC): none (0.1% DMSO).
The test system is the same in assay [4]. Kind of assay: percent growth inhibition of drug + antibiotic vs DMSO control; higher = more growth inhibition.
The mark [5] stands for this setting: antibiotic (0.125x MIC): colistin, 7 µM.
Setting [6] is: antibiotic (0.125x MIC): colistin, 20 µM.
Setting [7] is: antibiotic (0.125x MIC): gentamicin, 7 µM.
Where [8] appears, read: antibiotic (0.125x MIC): gentamicin, 20 µM.
The mark [9] stands for this setting: antibiotic (0.125x MIC): meropenem, 20 µM.
[10] abbreviates: antibiotic (0.125x MIC): ciprofloxacin, 7 µM.
Setting [11] is: antibiotic (0.125x MIC): ciprofloxacin, 20 µM.
Setting [12] is: antibiotic (0.125x MIC): tigecycline, 20 µM.
[13] abbreviates: antibiotic (0.125x MIC): tigecycline, 7 µM.

In the case of `C[C@@H]1CN(c2c(F)c(N)c3c(=O)c(C(=O)O)cn(C4CC4)c3c2F)C[C@H](C)N1` [Sparfloxacin], the “percent growth inhibition of drug alone” value in assay [1] (7 µM) was 33.5 ± 3.3%; in assay [1] (20 µM), 99.04 ± 0.49%. The percent growth inhibition was found to be 99.4 ± 0.42% in assay [2] (setting [5]) and 99.2 ± 0.83% in assay [2] (setting [6]).
As to `NCC[C@H](O)C(=O)N[C@@H]1C[C@H](N)[C@@H](O[C@H]2O[C@H](CN)[C@@H](O)[C@H](O)[C@H]2O)[C@H](O)[C@H]1O[C@H]1O[C@H](CO)[C@@H](O)[C@H](N)[C@H]1O` [Amikacin hydrate], the “percent growth inhibition of drug alone” value in assay [1] (7 µM) came to 3.37 ± 0.38%; in assay [1] (20 µM), 39.8 ± 0.7%. Moreover, the percent growth inhibition in assay [2] (setting [5]) was found to be 38.9 ± 2.6%; in assay [2] (setting [6]), 92.29 ± 0.57%; in assay [2] (setting [7]), 30.1 ± 9.4%; in assay [2] (setting [8]), 99.83 ± 0.21%; in assay [2] (setting [9]), 99.71 ± 0.1%.
`O=C1NCN(c2ccccc2)C12CCN(CCCC(c1ccc(F)cc1)c1ccc(F)cc1)CC2` [Fluspirilen]: the “percent growth inhibition of drug alone” value in assay [1] (7 µM) was -0.668 ± 2.3%; in assay [1] (20 µM), -1.04 ± 3.2%. The percent growth inhibition in assay [2] (setting [5]) was 4.99 ± 4%; in assay [2] (setting [6]) it was 96.4 ± 1.1%.
As for `O=C(OCC(O)CO)c1ccccc1Nc1ccnc2cc(Cl)ccc12` (stereo unspecified) [Glafenine hydrochloride], the results for the “percent growth inhibition of drug alone” value in assay [3] (7 µM) and in assay [3] (20 µM) were -9.8 ± 14% and 3.73 ± 17%, respectively. In addition, the percent growth inhibition stood at 6.41 ± 16% in assay [4] (setting [10]) and 5.01 ± 4.3% in assay [4] (setting [11]).
As for `NC(=O)N/N=C/c1ccc([N+](=O)[O-])o1` [Nitrofural], the figures for the “percent growth inhibition of drug alone” value in assay [3] (7 µM) and in assay [3] (20 µM) were -7.28 ± 2% and 11.8 ± 8.7%, respectively. Further, the figures for the percent growth inhibition in assay [4] (setting [10]) and in assay [4] (setting [11]) were 10.1 ± 18% and 16.3 ± 2.7%, respectively.
Turning to `C=CC1=C(C(=O)O)N2C(=O)[C@@H](NC(=O)/C(=N\OCC(=O)O)c3csc(N)n3)[C@H]2SC1` [Cefixime], the “percent growth inhibition of drug alone” value in assay [1] (7 µM) is 9.48 ± 2.4%; in assay [1] (20 µM) it was 44.3 ± 4.2%. The percent growth inhibition is 9.79 ± 12% in assay [2] (setting [5]), 97.8 ± 1.9% in assay [2] (setting [6]), 29.8 ± 2% in assay [2] (setting [7]) and 97.5 ± 3.4% in assay [2] (setting [8]).
Take `N=C(NCCCCCCNC(=N)NC(=N)Nc1ccc(Cl)cc1)NC(=N)Nc1ccc(Cl)cc1` [Chlorhexidine]: the figures for the “percent growth inhibition of drug alone” value in assay [3] (7 µM) and in assay [3] (20 µM) were 2.54 ± 9.5% and 57.6 ± 4.2%, respectively. Besides, the percent growth inhibition in assay [4] (setting [10]) was 38.3 ± 1.2%; in assay [4] (setting [11]), 100.15 ± 0.021%; in assay [4] (setting [12]) it was 100.14 ± 0.079%.
Regarding `COc1c(N2CCNC(C)C2)c(F)cc2c(=O)c(C(=O)O)cn(C3CC3)c12` (stereo unspecified) [Gatifloxacin], in assay [3] (7 µM), the “percent growth inhibition of drug alone” value amounted to 12.5 ± 5.8%. For the same compound, the values for the percent growth inhibition in assay [4] (setting [10]), in assay [4] (setting [11]) and in assay [4] (setting [13]) were 26.2 ± 8.2%, 96.7 ± 1.2% and 17.5 ± 19%, respectively.
Consider `CC(=O)CCCCn1c(=O)c2c(ncn2C)n(C)c1=O` [Pentoxifylline], for which the “percent growth inhibition of drug alone” value in assay [3] (20 µM) was 2.73 ± 3.2%. The percent growth inhibition is 2.24 ± 1.5% in assay [4] (setting [10]), 5.4 ± 5.5% in assay [4] (setting [11]), 1.34 ± 3.2% in assay [4] (setting [13]) and 4.32 ± 0.75% in assay [4] (setting [12]).
Turning to `CC1CCc2c(N3CCC(O)CC3)c(F)cc3c(=O)c(C(=O)O)cn1c23` (stereo unspecified) [Nadifloxacin], the “percent growth inhibition of drug alone” value turned out to be 6.2 ± 4.4% in assay [1] (7 µM) and 36 ± 4.7% in assay [1] (20 µM). Moreover, the percent growth inhibition was found to be 82.4 ± 20% in assay [2] (setting [5]) and 98.1 ± 1.5% in assay [2] (setting [6]).
`C#C[C@]1(OC(C)=O)CC[C@H]2[C@@H]3CCC4=CC(=NO)CC[C@@H]4[C@H]3CC[C@@]21CC` (mixture of isomers) [Norgestimate]: the figures for the “percent growth inhibition of drug alone” value in assay [3] (7 µM) and in assay [3] (20 µM) were -4.1 ± 1.3% and -14.2 ± 4.9%, respectively. For the same compound, the percent growth inhibition is -7.59 ± 3.1% in assay [4] (setting [10]) and 4.4 ± 13% in assay [4] (setting [11]).
Turning to `CCCCC(CC)CNC(=N)NC(=N)NCCCCCCNC(=N)NC(=N)NCC(CC)CCCC` (stereo unspecified) [Alexidine dihydrochloride], in assay [1] (20 µM), the “percent growth inhibition of drug alone” value is 99.76 ± 0.25%. The percent growth inhibition in assay [2] (setting [5]) came out at 98.02 ± 0.96%; in assay [2] (setting [6]), 94.8 ± 1.6%; in assay [2] (setting [7]) it was 99.857 ± 0.088%; in assay [2] (setting [8]) it was 99.929 ± 0.046%; in assay [2] (antibiotic (0.125x MIC): meropenem, 7 µM), 99.739 ± 0.078%; in assay [2] (setting [9]), 100.04 ± 0.0019%.
`Nc1nc(/C(=C/CC(=O)O)C(=O)N[C@@H]2C(=O)N3C(C(=O)O)=CCS[C@H]23)cs1` [Ceftibuten]: the “percent growth inhibition of drug alone” value in assay [1] (7 µM) came to 38.6 ± 4.3%. Besides, the percent growth inhibition was 99.37 ± 0.26% in assay [2] (setting [8]) and 94.5 ± 4.1% in assay [2] (setting [9]).
For the compound `COC(=O)N/N=C/c1c[n+]([O-])c2ccccc2[n+]1[O-]` [Carbadox], the results for the “percent growth inhibition of drug alone” value in assay [1] (7 µM) and in assay [1] (20 µM) were 1.29 ± 2% and 11 ± 1.9%, respectively. In addition, the percent growth inhibition was 34.1 ± 0.81% in assay [2] (setting [5]), 87.5 ± 11% in assay [2] (setting [6]) and 15.7 ± 0.29% in assay [2] (setting [7]).
